Experimental data reported in PubChem BioAssay (NCI).
This is part of a sample that, as a whole, favours compounds with a hit. Of some 83,000 tested, about 20% had one in any assay.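 Values shown are percent growth following 48 h exposure of cells in 96-well plates to a single concentration of compound; below 10 was considered active.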 Unmarked numbers belong to inactive results. Activity calls are given as the source filed them.

System: NCI-H460 lung
Assay: NCI-60 one-dose screen, 48 h (100 = growth as untreated, 0 = no growth, -100 = all killed)
Settings: 10 µM unless noted

Compound | growth
COc1cc(OCc2cccc(-c3ccccc3)c2C)cc(OC)c1CN1CCCCC1C(=O)NCCOCCOCCN (configuration not stated) | 41.8%
COc1ccc(-c2cn(Cc3ccc4c(Br)cc(Br)c(O)c4n3)nn2)cc1 | 105%
O=c1c(Cc2ccc(F)cc2)cc(-c2ccccc2)nn1C/C(=N/O)c1ccccc1 | 37.4%
C1=C2CCCC3=Cc4ccccc4OC23Oc2ccccc21 | 13.5%
N/C(=N\c1nc2ccccc2s1)NC(=O)Nc1ccccc1 | 14.4%
C=C(C)[C@@H]1CC[C@]2(COCCCNCCCN)CC[C@]3(C)[C@H](CC[C@@H]4[C@@]5(C)CC[C@H](OCCCN)C(C)(C)[C@@H]5CC[C@]43C)[C@@H]12 | -83% (active)
N#CC1=C(N)Oc2c(ccc3ccccc23)C1c1cc2ccccc2n2nnnc12 (configuration not stated) | 11.3%
CC(C)(C#N)c1cc(C(=O)Nc2cc(Nc3ncccc3-c3ncnc4nc[nH]c34)ccc2F)cc(C(F)(F)F)c1 | 35.9%
CN1CCN(CC(=O)N(C)c2ccc(N=C(c3ccccc3)c3c(O)[nH]c4ccc([N+](=O)[O-])cc34)cc2)CC1 | 54.5%
Cc1c(Cl)cccc1NC(=O)c1sc2nc3c(cc2c1N)CCCC3 | 12.9%
COC(=O)c1c(C)nc(C)c2c1C(=O)C(Br)=C(NCCN1CCOCC1)C2=O | 88.6%
COc1ccccc1NC(=O)n1c(=O)cc(C)c2ccc(O)cc21 | 111%
C#CCOC(=O)C(N)CSSCC(N)C(=O)O (configuration not stated) | 90.4%
CN(C)CCOc1nc2c3cc([N+](=O)[O-])ccc3nn2c2ccccc12 | 4.99% (active)
CC(=O)Oc1ccccc1C(=O)N(Cc1ccc2c(Cl)cc(Cl)c(O)c2n1)c1ccccc1 | 29.7%
C=CCOC(=O)C1=C(C)N(CC)C(=O)N(CC)C1c1c(Cl)n(C)c2ccccc12 (configuration not stated) | 88.1%
CNC(=O)c1cc(Oc2ccc3nc(NC(=O)c4cc(C(F)(F)F)cc(C(F)(F)F)c4)sc3c2)ccn1 | 15.7%
COc1cc(C2=Nc3c(N)nc(N)nc3NC(c3cccc(Nc4ccnc5cc(C(F)(F)F)ccc45)c3)C2)cc(OC)c1OC (configuration not stated) | 72.5%
c1ccc2[nH]c(-c3ccc(-c4nccc5c4[nH]c4ccccc45)cc3)nc2c1 | 42.9%
COc1ccc(/C=C2/CCc3cc4ccc(OC)cc4[o+]c32)c(O)c1 | 25.3%
Cc1c(-c2cnc3ccc(Cl)cc3c2C(=O)O)nnn1-c1ccc(Cl)cc1 | 107%
COc1ccc(NC(=O)c2ccc(NC3=C(c4ccc(Cl)cc4)C(=O)NC3=O)cc2)cc1 | 90.6%
O=C1CC2C=CCN2C=C1NC(=O)c1ccccc1 (configuration not stated) | 111%
COc1cccc(CNc2nnc(C)c(C)n2)c1O | 102%
COc1cc2c(c(OC)c1OC)CCC(c1cccc(C(=O)Nc3ccc([N+](=O)[O-])cc3)c1)O2 (configuration not stated) | 58.8%
CO[C@]12C=C/C(=C(/C(=O)OCc3cccnc3)C(=O)CCCCCCCC[C@]3(OC)C=C/C(=C(/C(=O)OCc4cccnc4)C(=O)CCCCCCCC1)O3)O2 | -18.3% (active)
O=c1cc(-c2nccc3c2[nH]c2ccccc23)c2cc(Cl)ccc2o1 | 21.5%

System: HOP-92 NSCLC
Assay: as above
Settings: 10 µM unless noted

Compound | growth
CCOC(=O)c1cc(C(=O)c2cc(OC)cc(OC)c2)n2ncccc12 | 47.1%
CO[C@H]1/C=C/O[C@@]2(C)Oc3c(C)c(O)c4c(O)c(c5c(nc6cc(C)ccn65)c4c3C2=O)NC(=O)/C(C)=C\C=C\[C@H](C)[C@H](O)[C@@H](C)C(O)[C@@H](C)[C@H](OC(C)=O)[C@@H]1C (some centres not stated) | 98.7%
CN1CCN(Cn2nc(-c3cc(Cl)cc(Cl)c3Cl)oc2=S)CC1 | 119%
COC1=C(OC)C(=O)C(CCCCCCCCCCO)=C(C)C1=O | 76.6%
COCCn1cc(-c2nc(-c3cc4cccnc4n3C)cs2)c2cc(OC)ccc21 | 31.4%
O=C(/C=C/c1ccc(Cl)cc1)c1ccc(-n2cc(CN3CCN(c4cc5c(cc4F)c(=O)c(C(=O)O)cn5C4CC4)CC3)nn2)cc1 | 84.8%
Cc1ccc(S(=O)(=O)c2nc(-c3ccccc3)oc2S(C)=O)cc1 (configuration not stated) | -51.8% (active)
CNC(=O)c1cc(Oc2ccc3nc(NC(=O)Nc4ccc(F)cc4F)sc3c2)ccn1 | -13.7% (active)
CCCCN(CCC#N)C(N)=O | 97.2%
COc1cccc(/C=C2\CCc3ccccc3C2=O)c1 | 64.3%
C#Cc1c(I)n(C2OC(CO[Si](C)(C)C(C)(C)C)C3OC(C)(C)OC32)c(=O)[nH]c1=O (configuration not stated) | -80.9% (active)
COc1cc(/C=C2\C(=O)N(CCOc3cc(O)c4c(=O)cc(-c5ccccc5)oc4c3)c3ccccc32)cc(OC)c1O | 80.5%
O=C1c2ccccc2-c2c1c1ccncc1c(=O)n2CCCn1ccnc1 | 78.5%
COc1cc(OCc2cccc(-c3ccccc3)c2C)cc(OC)c1CN1CCCCC1C(=O)NCCOCCOCCN (configuration not stated) | 46.4%
COc1ccc(-c2cn(Cc3ccc4c(Br)cc(Br)c(O)c4n3)nn2)cc1 | 80.3%
O=c1c(Cc2ccc(F)cc2)cc(-c2ccccc2)nn1C/C(=N/O)c1ccccc1 | 42.6%
C1=C2CCCC3=Cc4ccccc4OC23Oc2ccccc21 | 61.4%
N/C(=N\c1nc2ccccc2s1)NC(=O)Nc1ccccc1 | 53.2%
C=C(C)[C@@H]1CC[C@]2(COCCCNCCCN)CC[C@]3(C)[C@H](CC[C@@H]4[C@@]5(C)CC[C@H](OCCCN)C(C)(C)[C@@H]5CC[C@]43C)[C@@H]12 | 75.3%
N#CC1=C(N)Oc2c(ccc3ccccc23)C1c1cc2ccccc2n2nnnc12 (configuration not stated) | 49.2%

Compound | growth
CC(C)(C#N)c1cc(C(=O)Nc2cc(Nc3ncccc3-c3ncnc4nc[nH]c34)ccc2F)cc(C(F)(F)F)c1 | -5.84% (active)
CN1CCN(CC(=O)N(C)c2ccc(N=C(c3ccccc3)c3c(O)[nH]c4ccc([N+](=O)[O-])cc34)cc2)CC1 | 87.9%
Cc1c(Cl)cccc1NC(=O)c1sc2nc3c(cc2c1N)CCCC3 | 25.6%
COC(=O)c1c(C)nc(C)c2c1C(=O)C(Br)=C(NCCN1CCOCC1)C2=O | 118%
COc1ccccc1NC(=O)n1c(=O)cc(C)c2ccc(O)cc21 | 88.9%
C#CCOC(=O)C(N)CSSCC(N)C(=O)O (configuration not stated) | 97.5%
CN(C)CCOc1nc2c3cc([N+](=O)[O-])ccc3nn2c2ccccc12 | 57.3%
CC(=O)Oc1ccccc1C(=O)N(Cc1ccc2c(Cl)cc(Cl)c(O)c2n1)c1ccccc1 | 61.6%
C=CCOC(=O)C1=C(C)N(CC)C(=O)N(CC)C1c1c(Cl)n(C)c2ccccc12 (configuration not stated) | 21.6%
CNC(=O)c1cc(Oc2ccc3nc(NC(=O)c4cc(C(F)(F)F)cc(C(F)(F)F)c4)sc3c2)ccn1 | -32.5% (active)
COc1cc(C2=Nc3c(N)nc(N)nc3NC(c3cccc(Nc4ccnc5cc(C(F)(F)F)ccc45)c3)C2)cc(OC)c1OC (configuration not stated) | 47.9%
c1ccc2[nH]c(-c3ccc(-c4nccc5c4[nH]c4ccccc45)cc3)nc2c1 | 92.4%
COc1ccc(/C=C2/CCc3cc4ccc(OC)cc4[o+]c32)c(O)c1 | 56.1%
Cc1c(-c2cnc3ccc(Cl)cc3c2C(=O)O)nnn1-c1ccc(Cl)cc1 | 88.7%
COc1ccc(NC(=O)c2ccc(NC3=C(c4ccc(Cl)cc4)C(=O)NC3=O)cc2)cc1 | 102%
O=C1CC2C=CCN2C=C1NC(=O)c1ccccc1 (configuration not stated) | 110%
COc1cccc(CNc2nnc(C)c(C)n2)c1O | 81.2%
COc1cc2c(c(OC)c1OC)CCC(c1cccc(C(=O)Nc3ccc([N+](=O)[O-])cc3)c1)O2 (configuration not stated) | 42.6%
CO[C@]12C=C/C(=C(/C(=O)OCc3cccnc3)C(=O)CCCCCCCC[C@]3(OC)C=C/C(=C(/C(=O)OCc4cccnc4)C(=O)CCCCCCCC1)O3)O2 | -28.5% (active)
O=c1cc(-c2nccc3c2[nH]c2ccccc23)c2cc(Cl)ccc2o1 | 26.1%
